Laboratory results from the supplement of paper PMC6555819.

Assays:
Assay in all cases: PBM binding z-score (relative to random genomic background probes); higher = stronger binding; sequences stand for … in GC…GCGATTGACAGCGTAGAATGAAGG
[1] = system: FXR:RXRa (NR concentration 270 nM, RXRa partner concentration 90 nM)
Outline: (§1)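 Regression normalization was applied to scanned fluorescence from custom Agilent 4×180K protein-binding microarrays. Before scanning, arrays were incubated 1 h with ligand-free nuclear receptor dimers, and binding was detected with antibodies against each partner (one per run). Binding z-scores use the random background probes as reference.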

[2] = system: LXRa:RXRa (NR concentration 270 nM, RXRa partner concentration 90 nM)
Outline: as §1

[3] = system: LXRa homodimer (NR concentration 270 nM)
Outline: as §1

[4] = system: LXRb:RXRa (NR concentration 270 nM, RXRa partner concentration 90 nM)
Outline: as §1

[5] = system: PPARa:RXRa (NR concentration 270 nM, RXRa partner concentration 90 nM)
Outline: as §1

[6] = system: PPARg:RXRa (NR concentration 180 nM, RXRa partner concentration 90 nM)
Outline: as §1

[7] = system: PPARg:RXRa 270nM:90nM, anti-RXR (NR concentration 270 nM, RXRa partner concentration 90 nM)
Outline: as §1

[8] = system: PPARg:RXRa 30nM:10nM, anti-RXR (NR concentration 30 nM, RXRa partner concentration 10 nM)
Outline: as §1

[9] = system: PPARg:RXRa 90nM:30nM, anti-RXR (NR concentration 90 nM, RXRa partner concentration 30 nM)
Outline: as §1

Sequence	PBM binding z-score [1]	PBM binding z-score [2]	PBM binding z-score [3]	PBM binding z-score [4]	PBM binding z-score [5]	PBM binding z-score [6]	PBM binding z-score [7]	PBM binding z-score [8]	PBM binding z-score [9]
CCGAGTAGGTTACGAGGGGGCAGTCAGTGCGAAT	2.18	6.39	0.422	5.55	3.14	2.19	3.18	0.853	2.04
TCGAGTAGATTACGGGGGCATTCAGGGATGAAGA	1.41	1.87	0.702	4.05	2.53	1.06	2.64	2.04	2.12
TCGAGTAGGTTACGGGGGCATTCAAGGATGAAGA	2.72	3.01	0.487	4.72	4.27	6.08	5.8	3.65	4.94
CCGAGTAGGTTACGAGGGGGCTTTCAGTGCGAAT	1.47	3.54	0.44	4.05	2.66	1.29	2.7	0.558	1.82
CCAAGTAGGTTACGAGGGGGCATTCAGTGCGAAT	3.42	7.37	1.65	6.39	4.05	4.83	4.89	2.33	3.81
CTATGTAGGTTAAGGGGGTCAGTCAGTTTGAAAG	3.26	3.55	1.38	5.26	5.54	8.01	7.42	5.06	7.09
TCCAGTAGGTTACGGGGGCATTCAGGGATGAAGA	3.09	3.47	1.18	5.7	4.68	7.15	6.28	5.22	6.53
CTTTGTAGGTTAAGGGGGTCATTCAGTTTGAAAG	5.24	5.35	3.53	6.5	6.06	7.86	7.59	5.64	7.23
TCGAGTAGGTTACGGGGGCATTGAGGGATGAAGA	2.37	2.69	0.404	4.67	4.31	6.35	5.59	3.59	5.05
CCGAGTAGGTTGCGAGGGGGCATTCAGTGCGAAT	1.26	2.94	0.489	4.71	2.73	0.173	1.85	0.127	1.53
TCGAGTATGTTACGGGGGCATTCAGGGATGAAGA	2.26	2.6	0.591	4.72	2.9	1.94	3.22	2.44	3.35
CCGAGTAGGTTACGAGGGGGCCTTCAGTGCGAAT	0.952	2.66	0.0596	3.94	2.44	1.5	2.53	0.553	1.8
CTATGTAGGTTAAGGGGGTCATTCAGTTTGAAAG	5.62	5.08	3.54	6.24	6.31	9	7.99	6.08	8.01
CCGAGTAGTTTACGAGGGGGCATTCAGTGCGAAT	1.62	4.8	0.906	4.15	2.17	-0.276	1.08	0.469	1.59
TCGAGTAGGTTATGGGGGCATTCAGGGATGAAGA	1.82	2.24	0.602	4.74	3.71	4.86	4.86	2.99	4.23
CCGAGTAGGTTACGAGGGGGCATCCAGTGCGAAT	1.87	6.84	1.45	5.77	3.24	2.67	3.34	0.797	2.31
CTATGTAGGTGAAGGGGGTCATTCAGTTTGAAAG	4.41	4.45	1.53	5.87	6.36		8.53	7.28	8.98
CGATGTAGGTTAAGGGGGTCATTCAGTTTGAAAG	5.57	4.7	3.53	6.23	5.85	8.23	7.56	6.22	7.61
CTATGTATGTTAAGGGGGTCATTCAGTTTGAAAG	4.79	5	3.54	6.57	5.68	5.43	6.26	3.94	5.84
CCGAGTAGGTTACGGGGGGGCATTCAGTGCGAAT	4.53	6.83	3.13	7.21	3.74	4.54	4.46	2.55	3.84
CTAGGTAGGTTAAGGGGGTCATTCAGTTTGAAAG	4.79	4.89	2.54	6.08	5.56	6.17	6.57	3.72	5.95
CTATGTAGATTAAGGGGGTCATTCAGTTTGAAAG	4.51	4.72	3.33	6.12	5.52	4.29	5.06	2.72	4.53
TCGAGTAGGTTACGGGGGCCTTCAGGGATGAAGA	1.17	1.71	0.239	4.15	2.99	2.78	3.68	1.85	2.72
CTATGTAGTTTAAGGGGGTCATTCAGTTTGAAAG	4.48	4.76	3.99	6.25	5.3	4.03	5.19	2.68	4.56
CCGTGTAGGTTACGAGGGGGCATTCAGTGCGAAT	2.88	7.45	2.37	6.73	3.56	2.16	3.34	1.52	2.52
CCGAGTAGGTTACGAGGGTGCATTCAGTGCGAAT	0.536	5.55	-0.00974	2.43	1.8	1.46	1.92	0.234	1.13
